High-throughput results: PubChem, National Center for Advancing Translational Sciences (NCATS)
Sm TGR inh: qHTS Assay for the Inhibitors of Schistosoma Mansoni Peroxiredoxins; Schistosoma mansoni thioredoxin glutathione reductase (TGR), Q962Y6; purified TGR, DTNB reduction, TNB absorbance 405 nm; Potency, µM (series often up to 114 µM), actives largely listed as inhibitors; 360,000 tested, 3% active; AID 485364, 2010; also: nearly all actives have a fitted effect of over 60% in size
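First, TGR (20 nM dispensed) and NADPH were mixed with compound. Second, a 15 min room-temperature incubation followed. Third, further NADPH and then DTNB were added to start the reaction. Finally, TNB absorbance was monitored kinetically.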
NS1 function inh: qHTS Assay for Inhibitors of Influenza NS1 Protein Function; Potency, µM (titrated, usually from 46.1 µM); 270,000 tested, 0.4% active; calls by dose curve; also: actives are rising curves; nearly all actives have a fitted effect of over 50% in size
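A cell-based growth assay was used: compounds that relieve NS1-induced slow growth of budding yeast raise OD600. Assay medium was yeast nitrogen base with ammonium sulphate and -URA supplement, pH 6.0, with 2% galactose.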
Pf growth 48h: Primary qHTS for delayed death inhibitors of the malarial parasite plastid, 48 hour incubation | Potency, µM (highest dose often 28.7 µM), hits mostly inhibitors | AID 504832, 2011 | P. falciparum luciferase growth in erythrocytes, 48 h | 310,000 tested, 5.9% active
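Read-out is firefly luciferase luminescence from an integrated reporter in P. falciparum, so falling signal marks reduced parasite growth. Infected erythrocytes were at 2% hematocrit and 0.1% parasitemia (final) in Albumax-supplemented RPMI 1640.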
Pf growth 96h: Primary qHTS for delayed death inhibitors of the malarial parasite plastid, 96 hour incubation; P. falciparum luciferase reporter growth, 96 h; Potency, µM (series often up to 28.7 µM), usual class: inhibitors; 320,000 tested, 6.9% active; AID 504834, 2011
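Two parasite generations (96 h, 37 C, 5% CO2) of compound exposure in infected erythrocytes (0.05% parasitemia, 2% hematocrit). Luciferase-reporter P. falciparum; decreased luminescence indicates inhibited growth, aimed at apicoplast-acting delayed death.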
AMA1-RON2 inh: qHTS for Inhibitors of AMA1-RON; Towards Development of Antimalarial Drug Lead: Primary Screen | AlphaScreen AMA1-biotinylated RON2 peptide binding | AID 720542, 2013 | Potency, µM (top dose mostly 58.2 µM), hits mostly inhibitors | 360,000 tested, 0.2% active; also: nearly all actives have a fitted effect of over 45% in size
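AMA1 (3D7) with his tag at 25 nM final met compounds first, then biotinylated RON2 peptide at 25 nM; detection used donor plus acceptor beads, 10 µg/mL apiece, read by AlphaScreen after 30 min at room temperature.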
Hits are given with their value; n = inactive; u = inconclusive; x = no result shown; [ ] = dose if it differs, or a comment. Only some compounds are listed: those with a hit (about 11% of all), similar ones and a draw of the others. Unless noted, calls follow the shape of the dose curve; as a rule, active = well fitted curve in the direction sought with a large enough effect; inconclusive = small, poorly fitted or top-dose-only effect, or another doubt; inactive = no such curve, though single readings can be large; an effect the other way counts as inactive or inconclusive.

SMILES	Sm TGR inh	NS1 function inh	Pf growth 48h	Pf growth 96h	AMA1-RON2 inh
C[C@H](CO)N1C[C@H](C)[C@@H](CN(C)Cc2ccncc2)Oc2c(NS(=O)(=O)c3cn(C)cn3)cccc2C1=O	x	x	x	x	n
CC(=O)Nc1ccc(Oc2nc(-c3ccccn3)nc3ccccc23)cc1	n	n	u	11.7µM	n
COc1ccc(-c2nc(CN3CCN(C(=O)c4ccco4)CC3)c(C)o2)c(OC)c1C	u	n	7.4µM	n	n
COC(=O)Nc1ccc(S(=O)(=O)NC2CCCCC2)cc1	n	n	n	n	n
Cn1c2ccccc2c2ncn(CCCN3CCOCC3)c(=O)c21	n	n[9.22 µM]	n	x	n
COc1cc(C=C2C(=O)NC(=O)NC2=O)ccc1OCc1ccc([N+](=O)[O-])cc1	25µM	x	n	n	n
CN1CCN(c2nc3c(c(=O)n(C)c(=O)n3C)n2Cc2cccc3ccccc23)CC1	n	u	10.4µM	x	n
Cc1[nH]c(-c2ccccn2)nc(=S)c1Cl	n	n	u	u	n
CC(C)c1ccc(/C=c2\sc3nc(-c4ccncc4)nn3c2=O)cc1	n	n	n	4.1µM	n
Cc1cc(C(=O)C(C)Sc2cccc[n+]2[O-])c(C)n1-c1ccc(Cl)cc1 (centres undefined)	u	n	n	12µM	n
O=C(Nc1cccc(O)c1)N1CCOCC1	u	n	n	12µM	n
CC(Nc1nc(=S)nc(Nc2ccc(F)cc2)[nH]1)c1ccccc1 (centres undefined)	n	u	12µM	10µM	n
CCOc1ccccc1N=C1SCC(C)N1C(=O)C1CCN(c2ncnc3sc(C)c(C)c23)CC1 (centres undefined)	x	x	x	x	n
CCc1nnc(N/N=C/c2cc(Br)c(O)cc2O)n1N	35µM	n	u	n	n
COc1ccc(CC2(CO)CCN(Cc3cccc4nccnc34)CC2)cc1	n	n	n	u	n
CC(Oc1ccccc1)C(=O)NNC(=O)c1ccccn1 (centres undefined)	n	n	9.3µM	u	n
Cc1ccc(S(=O)(=O)N2C[C@H]3N(C(=O)OC(C)C)N(C(=O)OC(C)C)C[C@H](OC(=O)NCc4ccco4)[C@@]3(O)C2)cc1	x	x	x	x	n
CC(=O)c1cccc(NC(=O)CCCCCn2nnc3ccccc3c2=O)c1	n	n	6.6µM	3.3µM	n
COc1ccc(OC)c(CCNC(=O)c2ccc3c(c2)N(Cc2ccccc2)CCS3)c1	n	n	u	13µM	n
Cc1cc(N2CCN(C)CC2)nc2ccc(NC(=O)Nc3ccc(Cl)cc3)cc12	n	x	x	x	x
O=C(NCC(c1cccnc1)N1CCN(c2ccccc2)CC1)OCc1ccccc1 (centres undefined)	n	n	7.4µM	n	n
Cc1ccc(S(=O)(=O)/N=C2/NC(=O)/C(=C/c3cccnc3)S2)cc1	n	n	n	n	n
Cc1cc(N2CCCC2)ccc1/C=C1/C(=O)N(C)C(=S)N1C	n	n	n	n	u
Cc1ccc(C2NC(=O)NC3=C2CCc2ccccc23)cc1 (centres undefined)	40µM	n	n	n	n
O=c1ccnc(Nc2ccc([N+](=O)[O-])cc2)[nH]1	x	x	x	x	n
SMILES	Sm TGR inh	NS1 function inh	Pf growth 48h	Pf growth 96h	AMA1-RON2 inh
CCO[C@@H]1OC(C(=O)N2CCN(Cc3ccc4c(c3)OCO4)CC2)=C[C@H](c2cn(C(C)=O)c3ccccc23)[C@H]1CCCO	n	n	1.31µM	4.15µM	n
CCOC(=O)c1ccc(N2C(=O)c3n[nH]c(C)c3C2c2ccc(O)cc2)cc1 (centres undefined)	35µM	n	n	u	n
Cc1ccc(C(C(=O)Nc2ccc(C(C)C)cc2)N(C)C(=O)c2ccc(=O)[nH]c2)cc1 (centres undefined)	n	x	u	n	n
Cc1ccc(C)c(SCC(=O)NCc2ccco2)c1	n	n	u	u	n
CN(C)S(=O)(=O)N1CCN(c2ccnc3cc(Cl)ccc23)CC1	n	n	n	n	n
COc1ccc(-c2csc(NC(=O)CSCc3c(C)noc3C)n2)cc1OC	n	n	u	u	n
COC(=O)c1ccccc1C(=O)N(Cc1cccnc1)CC1CCCN(C2CCCCC2)C1 (centres undefined)	n	n	u	13.1µM	n
